According to PubChem BioAssay (Tox21):
Values joined by “and” are separate entries in the source; they are usually repeats but may differ in a detail not shown here. Equal entries are not always repeated. Records with an inconclusive call do not appear. Unmarked numbers belong to inactive results. Active and inactive are the calls of the source. Calls come from the whole dose curve.

Assay: qHTS assay to identify small molecule antagonists of the sonic hedgehog signaling (Shh) pathway (AID 1259369); note: nearly all actives have a fitted effect of over 45% in size
Settings: NIH/3T3 Gli1-Luc reporter, Shh antagonist, luminescence 24 h; series mostly up to 92.4 µM; activity change, negative = inhibition: at the top concentration
Text: U.S. Tox21 Program National Center for Advancing Translational Sciences [NCATS] NIH Chemical Genomics Center [NCGC] U.S. Environmental Protection Agency [EPA] National Institutes of Environmental Health Sciences [NIEHS] National Toxicology Program [NTP] U.S. Food and Drug Administration [FDA] Tox21 Assay Overview: The sonic hedgehog (Shh) pathway is essential for normal embryonic development. Dysregulation of the Shh pathway can cause severe developmental defects in organs. Therefore chemicals that interfere with the pathway are potential developmental toxicants. A cell line designated 3T3Gli1-Luc (DMB/OARSA/CFSAN/FDA, Laurel, MD), a NIH/3T3 derived clone containing stably integrated Gli1-Luc reporter is used to detect chemical interference of the Shh pathway, by changes in the expression of the firefly Luc gene under the control of the Gli1 transcriptional response element. This cell line was used to screen Tox21 libraries for identifying and prioritizing the potential developmental toxicants that interfere Shh pathway. Conditioned medium-stimulated mode was used to screen for chemicals inhibiting Shh signaling.
Tox21 Assay Protocol Summary: 3T3 Gli1-Luc cells were dispensed at 2,000 per well in 5uL of culture medium into white solid bottom 1536-well plates (Greiner Bio-One, Monroe, NC) using a Multidrop Combi (Thermo Scientific, Waltham, MA) dispenser. The assay plates were incubated at 37 C and 5% CO2 for 4hr, and then 23nL of compounds dissolved in DMSO and positive control were transferred using a Pintool station (Wako, San Diego, CA). The compound transfer was followed by the addition of 1ul conditioned medium or assay buffer using two separate tips of Flying Reagent Dispenser (FRD, Aurora Discovery, San Diego, CA). The assay plates were incubated at 37C and 5% CO2 for 24hr. For luciferase read, 4uL of Amplite Luciferase reporter gene assay reagent (AAT Bioquest, Inc. Sunnyvale, CA) was added to each well of the assay plates using FRD and incubated at room temperature for 30min. The luminescence signal was measured using a ViewLux plate reader (Perkin Elmer, Shelton, CT).
% is set by controls: 0 for no effect and ±100 for the full control effect; potency is the fitted concentration of half-maximal effect.

| SMILES | activity change, negative = inhibition | Potency |
| --- | --- | --- |
| C=C(C)C(=O)OCCCCCCCCCCCCC | 8.99% | – |
| C=C(C)C(=O)OCCOCCOC(=O)C(=C)C | -8.76% | – |
| O=c1cc(-c2ccccc2)oc2ccc3ccccc3c12 | – | 5.45 µM (active) |
| CC1(C)O[C@@H]2C[C@H]3[C@@H]4C[C@H](F)C5=CC(=O)C=C[C@]5(C)[C@H]4[C@@H](O)C[C@]3(C)[C@]2(C(=O)CO)O1 | -4.32% [at 42.5 µM] | – |
| O=c1[nH]c2ccc(Cl)cc2o1 | -2.99% | – |
| COc1ncnc(NS(=O)(=O)c2ccc(N)cc2)c1OC | 18.8% [at 42.5 µM] | – |
| NC1[C@H]2CN(c3nc4c(cc3F)c(=O)c(C(=O)O)cn4-c3ccc(F)cc3F)C[C@@H]12 (stereo not given in full) | – | 29.8 µM (active) |
| CC(=O)N/N=C/c1ccc([N+](=O)[O-])o1 | – | 26.6 µM (active) |
| Brc1cc(Br)c(Oc2cc(Br)c(Br)cc2Br)cc1Br | 3.84% [at 42.5 µM] | – |
| COC(=O)c1nc(Cl)c(Cl)nc1N | – | 0.75 µM (active) |
| CC=C(Cl)Cl | -9.11% | – |
| O=C1c2ccccc2C(=O)N1CCc1noc(-c2ccc(CN3CCCCCC3)s2)n1 | – | 22.3 µM (active) |
| O=c1c(O)c(-c2ccc(O)cc2)oc2cc(O)cc(O)c12 | – | 21.6 µM (active) and 26 µM (active) |
| C(=C\c1ccccc1)/c1ccccc1 | 25.2% | – |
| CCOC(=O)c1ccccc1C(=C1C=C(Br)C(=O)C(Br)=C1)c1cc(Br)c(O)c(Br)c1 | -17.4% [at 42.5 µM] | – |
| COc1cc(C(=O)NCCCCCC(=O)O)cc(OC)c1OC | 0.492% [at 42.5 µM] | – |
| FC(F)(F)c1ccccc1Cl | 19% | – |
| C=C1C[C@@]23CC[C@H]4[C@@](C)(CCC[C@@]4(C)C(=O)O[C@@H]4O[C@H](CO)[C@@H](O)[C@H](O)[C@H]4O)[C@@H]2CC[C@]1(O[C@@H]1O[C@H](CO)[C@@H](O)[C@H](O[C@@H]2O[C@H](CO)[C@@H](O)[C@H](O)[C@H]2O)[C@H]1O[C@@H]1O[C@H](CO)[C@@H](O)[C@H](O)[C@H]1O)C3 | -0.956% | – |
| CC(=O)Nc1ccc(C)cc1C | 13.2% | – |
| Oc1cccc(O)c1O | – | 15.2 µM (active) |

| SMILES | activity change, negative = inhibition | Potency |
| --- | --- | --- |
| O=c1cc(-c2ccccc2)oc2cc(O)cc(O)c12 | – | 61.1 µM (active) |
| CCC(OCCCOC)OC(C)=O (stereo not given) | 0.825% | – |
| CS(=O)(=O)c1ccc(-c2cn3ccccc3n2)cc1 | – | 33.5 µM (active) |
| CC1=Nc2ccc3ccccc3c2C1(C)C | – | 30.6 µM (active) |
| O=C1c2ccccc2C(=O)c2c(O)c(O)cc(O)c21 | 11.7% | – |
| C=C(C)[C@@H]1CCC2=CCC[C@@H](C)[C@]2(C)C1 | – | 24.3 µM (active) |
| CC(C)C=O | 29.8% | – |
| CN1CC(=O)N2[C@H](c3ccc4c(c3)OCO4)c3[nH]c4ccccc4c3C[C@@H]2C1=O | 21.4% [at 42.5 µM] | – |
| C[C@@H]1CC(=O)NN=C1c1ccc(NN=C(C#N)C#N)cc1 | – | 13.3 µM (active) |
| C=COCC(C)C | -3.17% | – |
| CC(C)=CCC/C(C)=C/CC/C(C)=C/C(=O)OCC(=O)[C@@]1(O)CC[C@H]2[C@@H]3CCC4=CC(=O)C=C[C@]4(C)[C@H]3[C@@H](O)C[C@@]21C | – | 8.41 µM (active) |
| c1cc(N(CC2CO2)CC2CO2)ccc1Cc1ccc(N(CC2CO2)CC2CO2)cc1 (stereo not given) | – | 15.4 µM (active) |
| O=C=Nc1cccc(C(F)(F)F)c1 | -13.3% | – |
| Cc1cc(C)c(N)cc1C | 16.3% | – |
| COc1cc(C(=O)NC2CCN(C)CC2)ccc1Nc1ncc2c(n1)N(C1CCCC1)CC(F)(F)C(=O)N2C | – | 0.112 µM (active) |
| CCCCCCCCCCCCCCN(CCO)CCO | – | 19.3 µM (active) |
| CCCCC(CC)COP(=O)(O)O (stereo not given) | 52.7% | – |
| C=C1CCC2CC1C2(C)C (stereo not given) | 17.6% | – |
| C=Cc1ccc(S(=O)(=O)O)cc1 | – | 61.1 µM (active) |
| CC(C)=CCC/C(C)=C/CC/C(C)=C/CCC(=O)OC/C=C(\C)CCC=C(C)C | 17.1% [at 42.5 µM] | – |
